The full list was thinned out, with hits kept by preference.
NS1 function inh = blocks influenza NS1 protein function; Potency, µM (top dose mostly 46.1 µM), for the others: at the top dose activity, positive = more growth; hit rate 0.4% among 270,000; AID 2326; calls by dose curve; note: potency is the fitted concentration of half-maximal effect; actives are rising curves; nearly all actives have a fitted effect of over 50% in size
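S. cerevisiae expressing influenza A NS1, grown in glucose, washed, then diluted 1:100 into pH 6.0 -URA galactose medium with 23 nl compound. Growth recovery read as OD600; NS1-free strain serves as control.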
Cycloheximide cs = affects cycloheximide protein synthesis inhibition readout, counter-screen | cell reporter, cycloheximide protein synthesis inhibition counterscreen | hit rate 12% among 300,000 | max response, %; in the data active = max response mostly above about 13%, no sharp cut-off; inactive = mostly below about 14%; note: read at 38.3 µM for the half of the compounds with a filed dose; 0% is about no effect
AmpC inh detg = AmpC beta-lactamase inhibition with detergent present | AmpC hydrolysis of nitrocefin, absorbance 480 nm, 0.01% Triton | hit rate 0.041% among 370,000 | Potency, µM (top dose mostly 114 µM), inactives show top-dose activity change, negative = inhibition, usual class: inhibitors | P00811;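 note: potency is the fitted concentration of half-maximal effect; 0% = no-compound wells and -100% = no-enzyme wells; nearly all actives have a fitted effect of over 25% in size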
Target sequence (P00811 whole entry, looked up): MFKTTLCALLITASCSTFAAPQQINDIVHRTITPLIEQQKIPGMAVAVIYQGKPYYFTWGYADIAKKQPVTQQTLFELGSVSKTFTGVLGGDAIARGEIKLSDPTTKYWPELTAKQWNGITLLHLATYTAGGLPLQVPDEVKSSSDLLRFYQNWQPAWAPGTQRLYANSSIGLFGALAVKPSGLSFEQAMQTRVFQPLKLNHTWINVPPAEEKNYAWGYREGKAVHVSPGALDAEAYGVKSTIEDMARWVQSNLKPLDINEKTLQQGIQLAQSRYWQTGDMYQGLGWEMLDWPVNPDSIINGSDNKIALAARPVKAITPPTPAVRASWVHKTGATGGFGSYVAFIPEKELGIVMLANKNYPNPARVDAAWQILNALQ
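20 mM phosphate pH 7.0 + 0.01% (detergent screen) or 0.0001% Triton X-100; 5.3 nM AmpC reagent; cpd preinc 15 min RT; nitrocefin (800 uM stock) to start; A480 q20 s × 4 min; Activity was normalised to no-enzyme and no-compound control wells.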
Shiga inhibitor = inhibitors of Shiga toxin in Vero cells; Vero cells, Shiga toxin protein synthesis inhibition reporter; inhibition, % at 38.7 µM; hit rate 9.2% among 290,000; in the data active = inhibition mostly above about 28%, no sharp cut-off; inactive = mostly below about 43%; note: 0% is about no effect
AmpC inh no detg = AmpC beta-lactamase inhibition without detergent. P00811. AmpC nitrocefin hydrolysis, absorbance 480 nm, 0.0001% Triton. Potency, µM (titrated, usually from 57.1 µM), for inactives: at the highest dose activity change, negative = inhibition, most hits filed as inhibitors. hit rate 0.52% among 330,000;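 note: potency is the fitted concentration of half-maximal effect; plate controls were no compound for no effect and no enzyme for full effect; nearly all actives have a fitted effect of over 20% in size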
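20 mM phosphate pH 7.0 + 0.01% (detergent screen) or 0.0001% Triton X-100; 5.3 nM AmpC reagent; cpd preinc 15 min RT; nitrocefin (800 uM stock) to start; A480 q20 s × 4 min; Activity was normalised to no-enzyme and no-compound control wells.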
* hit, by the source's call; ? = inconclusive; . = no result given. Unless noted, calls come from the whole dose curve; as a rule, active = well fitted curve in the direction sought with a large enough effect; inconclusive = small, poorly fitted or top-dose-only effect, or another doubt; inactive = no such curve, though single readings can be large; an effect the other way counts as inactive or inconclusive.

SMILES	NS1 function inh	Cycloheximide cs	AmpC inh detg	Shiga inhibitor	AmpC inh no detg
CCOC(=O)c1nnsc1NC(=O)Nc1ccc(OC)cc1	.	-2.7	?	-7.1	-22.6%
O=C(COC(=O)CCC(=O)c1ccccc1)NNC(=O)c1ccc(Cl)cc1	.	.	-12.6%	.	-34.4%
Cc1c(Br)c(C(=O)NNC(=O)c2ccc(C(C)(C)C)cc2)nn1C	-2.5%	27.0*	0.0%	33.2	-11.2%
O=C(CNc1ccccc1)N/N=C/c1cc([N+](=O)[O-])ccc1N1CCCC1	5.9%	-6.0	-0.3%	-16.3	7.94µM*
O=C(Nc1ccc(Cl)cc1)N1N=CCC1c1ccccc1 (stereo unspecified)	-2.5%	19.6*	1.9%	22.7	-19.7%
O=C(O)c1nccnc1C(=O)Nc1ccc(Cl)cn1	-0.7%	-1.1	0.1%	-23.7	-18.3%
COc1cc2c(cc1NC(=O)Nc1cccc(C)c1)oc1ccccc12	1.6%	-2.5	0.5%	8.3	-16.3%
Cc1ccc(NC(=O)C2CCN(S(=O)(=O)c3ccc4c(c3)CCCC(=O)N4)CC2)cc1N(C)C	-14.1%	-2.1	1.1%	-11.9	5.1%
CCOC(=O)c1cc(NC(=O)c2cnccn2)cc(C(=O)OCC)c1	?	8.5	0.1%	-4.7	-17.3%
CCn1ncc(Br)c1C(=O)Nc1ncc(C)s1	.	26.8	-11.9%	68.9*	-16.5%
Cn1ccnc1SCC(=O)c1ccc2ccccc2c1	1.2%	38.8*	3.2%	88.1*	-14.2%
O=C(CC(c1ccccc1O)N1CCCCC1)N1CCCCC1 (stereo unspecified)	-12.4%	40.9*	2.8%	34.6*	-10.1%
CC(=O)N1CCc2cc(S(=O)(=O)NC(CC(C)C)C(=O)NCc3ccccc3Cl)ccc21 (stereo unspecified)	.	.	2.7%	.	.
CCOc1cc(/C=C2\SC(=N)N(c3nonc3N)C2=O)ccc1OCC(N)=O	-0.8%	0.4	-8.4%	-13.3	-11.1%
Cc1ccoc1C(=O)NCCNc1ccc(Cl)cc1[N+](=O)[O-]	-44.3%	14.4*	-5.7%	27.3	-28.6%
CCCCNC(=O)C(Cc1ccccc1)NS(=O)(=O)c1ccc2c(c1)c(=O)n(C)c(=O)n2C (stereo unspecified)	0.1%	-3.8	10.2%	32.1	-19.8%
Cc1ccc(NC2=C/C(=N/S(=O)(=O)c3cccs3)c3ccccc3C2=O)cc1C	7.7%	31.4*	1.6%	50.2*	-21.3%
C=CCNC(=O)c1ccc(-c2cccc([N+](=O)[O-])c2)o1	-6.2%	37.1*	-2.8%	69.3*	-19.0%
O=C1CC(c2ccc(F)cc2)Cc2nc(N3CCN(c4ccccc4)CC3)ncc21 (stereo unspecified)	0.1%	-1.0	?	-16.0	-36.0%
O=C(O)c1ccccc1N/N=C/c1cc(Br)cc(Br)c1O	-0.3%	37.4*	-0.6%	126.5*	-27.2%
CCOC(=O)c1nn(-c2ccc(F)cc2)c(=O)c2c(N)scc12	0.4%	19.5*	4.0%	18.9	256.3%
CN1CCC(C2(O)c3ccccc3CCc3ccccc32)CC1	20.1%	34.5*	-2.7%	58.3*	-16.2%
Cc1cc2nc(-c3ccccc3)cc(=O)n2[nH]1	3.2%	21.0	-9.0%	31.4	-29.4%
CNC(=O)NC(=S)NC(=O)c1ccc(OC)cc1	-50.5%	-2.6	-0.8%	1.5	-3.2%
CCN1c2ccccc2-c2nc3ccccc3n2C1c1ccco1 (stereo unspecified)	-168.4%	-4.1	-0.4%	-3.5	-38.9%
SMILES	NS1 function inh	Cycloheximide cs	AmpC inh detg	Shiga inhibitor	AmpC inh no detg
COc1cccc2cc(-c3ccccc3)c(=O)oc12	-25.8%	47.8*	-1.2%	103.9*	-15.5%
CCOC(=O)C1(CC2CC2)CCN(C(=O)c2ocnc2C)CC1	-1.5%	43.5*	1.5%	75.7*	9.0%
CCOc1ccc(-c2noc(COC)n2)cc1OC	-2.2%	20.6*	1.8%	23.3	-15.4%
Cc1c(Cl)cccc1NC(=O)CN1C(=O)COc2ccc(S(=O)(=O)N3CCCCCC3)cc21	.	.	3.1%	.	.
OC(c1ccccc1)c1nc2ccccc2s1 (stereo unspecified)	12.0%	12.9	-14.2%	22.7	-15.0%
Cc1ccc(CSc2ncnc3c2cnn3-c2ccccc2)cc1	-4.7%	0.7	?	-12.4	-25.5%
CCOc1cc(/C=C2\SC(=N)N(c3nonc3N)C2=O)ccc1OCCN1CCOCC1	-5.2%	14.1*	-5.7%	21.8	69.5%

Screening results deposited in PubChem by National Center for Advancing Translational Sciences (NCATS).
